Reference: PubChem BioAssay AID652031 (The Scripps Research Institute Molecular Screening Center, 2013)
The campaign covered roughly 16,000 compounds. About 70 (0.4%) were called active. Cut-off read from the data, not from the text of the source: active = inhibition above about 50%; inactive = the rest. Only a selection was taken, and actives are over-represented in it overall.

Each compound was assayed against Kappa-type opioid receptor (Homo sapiens) (UniProt P41145) (assay: blocks the human kappa opioid receptor, Maybridge compounds (AID 652031)). Conditions: OPRK1 cells, antagonist mode, fluorescence readout; at 9 µM; stronger effect = higher value.
Chain of Kappa-type opioid receptor (Homo sapiens) (P41145 whole entry, looked up): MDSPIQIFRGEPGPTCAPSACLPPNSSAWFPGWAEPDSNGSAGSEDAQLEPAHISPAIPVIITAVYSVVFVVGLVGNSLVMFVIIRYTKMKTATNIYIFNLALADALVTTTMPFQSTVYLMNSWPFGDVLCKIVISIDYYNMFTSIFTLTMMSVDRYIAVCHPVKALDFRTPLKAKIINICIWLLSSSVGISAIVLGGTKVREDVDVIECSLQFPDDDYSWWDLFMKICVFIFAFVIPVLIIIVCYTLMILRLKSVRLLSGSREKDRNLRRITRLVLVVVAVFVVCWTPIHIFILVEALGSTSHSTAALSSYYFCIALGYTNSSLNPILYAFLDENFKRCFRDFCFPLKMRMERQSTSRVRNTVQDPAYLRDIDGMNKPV

inhibition, inactive:
COc1cccc2cc(C(=O)O)oc12 19.9%, CCOC(=O)CNC(=O)c1ccc(-c2cccc([N+](=O)[O-])c2)o1 9.9%, c1ccc(-c2nsc(N3CCNCC3)n2)cc1 1.1%, CCOC(=O)COc1cccc2c(C)cc(=O)oc12 -1.5%, O=C(NNC(=S)Nc1ccccc1Cl)c1ccc(OC(F)(F)F)cc1 19.8%, Cc1ccc([N+](=O)[O-])c(C(=O)NCC(=O)O)c1 -15.5%, S=C(NNC(=S)NC1CC2C=CC1C2)NC1CC2C=CC1C2 (stereo unspecified) -4.1%, COC(=O)CCN1CCc2cc(N=Nc3ccc(C(F)(F)F)cc3)ccc21 15.2%, CCCN(CCC)S(=O)(=O)c1ccc(C(=O)NNC(=O)c2cc(OC)c(OC)c(OC)c2)cc1 -2.1%, CN(C)C(=S)Nc1ccc(Br)cc1Cl 12.1%, CC(=O)c1cc([N+](=O)[O-])c(NC2CCCCC2)s1 -27.9%, Cc1cc(NC(=O)c2cc(-c3ccccc3)c(C(F)(F)F)s2)no1 -1.6%, O=C(Cn1nnc2ccccc21)NCCSCc1ccco1 6.7%, CSc1cccc(NC(=O)C(=O)NCCc2ccccn2)c1 17.5%, CN(C)NC(=O)c1csnc1-c1c(Cl)cccc1Cl 36.6%, O=C(CSC1=NCCc2ccccc21)Nc1ccc(F)cc1F -6.1%, Cn1c(=O)c2c(ncn2Cc2nnc(-c3ccccc3)o2)n(C)c1=O -5.9%, COC(=O)c1ccccc1NC(=S)NNC(=O)c1ccc([N+](=O)[O-])cc1 7.8%, S=C(Nc1cccnc1)N1CCCN(Cc2ccc(Cl)cc2Cl)CC1 4.7%, CS/C(=N/S(=O)(=O)c1c(C)noc1C)NNC(=O)Nc1ccc(Cl)cc1 1.3%, COc1c(/C(N)=N/O)cc(C)c2c1CCC2 -7.6%, O=C(NC(=O)C1CCN(c2ncccc2[N+](=O)[O-])CC1)Nc1ccc(Cl)cc1 -2%, CCOC(=O)NC(=O)/C(=C/NC(C)C)C(=O)OCC 5.6%, O=C1C(Cl)=C(Oc2cc(Cl)c(Cl)cc2Cl)C(=O)c2ccccc21 21.4%, O=c1[nH]c2cc(Cl)c(Cl)cc2n1-c1ccncc1 -14.5%, CCOC(=O)c1c(C)csc1NC(=O)CC(=O)C(F)(F)F -3%, COC(=O)/C=C/c1cn(C2OCC(CO)C2O)c(=O)[nH]c1=O (stereo unspecified) -22%, O=C(Nc1ccccc1N1CCOCC1)C1CCN(c2nccc(C(F)(F)F)n2)CC1 9.4%, O=C(Nc1ccc(OCc2ccccc2)cc1)Nc1ccc2c(c1)C(=O)OC2 -8.9%, O=c1cc(-c2ccccc2)sc2ccc(Cl)cc12 -5.7%, CCOC(=O)N1CCN(CC(O)COc2ccc(OC(F)(F)F)cc2)CC1 (stereo unspecified) 3.6%, O=C(c1ccc(F)cc1)C1CCN(Cc2cn[nH]c2-c2ccccc2)CC1 -2.9%, O=C(CSc1ccc(Cl)cc1)NCCSCc1ccco1 15.7%, CCOC(=O)CN1C(=O)/C(=C\c2ccc(C)o2)N=C1c1ccccc1 3.1%, Cc1ccc(S(=O)(=O)NNC(=O)CCc2nc(-c3ccc(Cl)cc3)no2)cc1 -5.8%, O=C(CCc1ccc(O)cc1)N/N=C/c1cc(Cl)cc(Cl)c1O 6.4%, CNC(=O)c1ccccc1I -1.2%, FC(F)(F)c1cnc(NN=C2CCSCC2)c(Cl)c1 -7.6%, CC(C)(C)c1cc(NC(=O)/C(C#N)=C/c2cccc(Cl)c2Cl)c(C(N)=O)s1 -7.1%, CC(=O)c1nnc2cc(C)nn2c1C 28.9%, Cn1cc(C(=O)Nc2ccc(F)c(Cl)c2)c(N)n1 20.6%, CCOc1c(N2CCCCC2)c(=O)c1=O 13.6%, N#Cc1ccc(Oc2ccc(Cl)cc2)c([N+](=O)[O-])c1 5.4%, O=C(Nc1ccc(I)cc1Cl)C(=S)NCc1cccs1 -3.3%, c1ccc(C2=NCCN=C2c2ccccc2)cc1 -1.9%, CO/N=C(/C)c1ccc2c(c1)CCO2 10.8%, O=[N+]([O-])c1ccc(N2CCSCC2)cc1O 3.6%, O=C(OCc1ccco1)c1cnc(Nc2ccc(OC(F)(F)F)cc2)nc1C(F)(F)F 17.4%, C/C(=N\NC(=S)Nc1cccc(F)c1)c1ccco1 14.4%, CCOC(=O)Cn1sc2nc(C)cc(C)c2c1=O -8.2%, O=c1oc(/C=C/c2ccccc2)nc2ccccc12 -41.1%, O=C(NCc1cccnc1)c1ccccc1NC(=O)c1c(F)cccc1F -15.7%, CC(=O)Nc1ccc(/C(N)=N/O)cc1 9.1%, Cc1nn(S(=O)(=O)c2ccc(Cl)cc2)cc1-c1ccccc1 0.1%, CC(C)NC(=O)NNc1c(Cl)cncc1Cl 4.6%, CCSC(=O)NCc1ccccc1 -12.7%, CSc1nc(N/C=C(\C#N)C(=O)c2cccs2)n2nc(C)cc2n1 9.3%, Cc1ccc(Oc2c(C)[nH]c(=S)[nH]c2=O)cc1 -1.2%, O=c1oc2c3ccccc3c3oc(=O)sc3c2s1 13.6%, COC(=O)c1ccccc1NC(=O)c1ccc(Oc2cc(Cl)cc(Cl)c2)o1 -7%, CCCS(=O)(=O)c1csc(C(=O)OC)c1N/N=C/c1cccs1 -24.1%, C=CCn1c(SCC(=O)Nc2nnc(-c3cccs3)s2)nnc1-c1ccco1 8.8%, Clc1cncc(Cl)c1N/N=C/C1CC2C=CC1C2 (stereo unspecified) 1.3%, FC(F)(F)c1ccc(-n2cn[nH]c2=S)cc1 -0.4%, O=c1cc(-c2ccccc2)cc(-c2ccccc2)o1 -11.3%, Cn1cnnc1SCC(=O)Nc1cc(C(F)(F)F)cc(C(F)(F)F)c1 0.9%, CCCN(CCC)S(=O)(=O)c1ccc(C(=O)Oc2c(C)cccc2OC)cc1 -3.1%, O=[N+]([O-])c1ccc2ncccc2c1-n1cccc1 -23.5%, CC(=O)OCc1ccc(COC(C)=O)c(OC(C)=O)c1OC(C)=O -15.9%, COc1cc(OC)nc(/N=C/c2nc(-c3ccccc3)oc2O)n1 5.7%, Cc1ccc(S(=O)(=O)NC(=O)NNc2ncnc3scc(-c4ccccc4)c23)cc1 -34.5%, Cc1ccc2c(c1)C(=O)C(=O)S2 -13.9%, CCOCCOCCN(CC)c1ccc(N=Nc2c(C#N)cc([N+](=O)[O-])cc2C#N)c(NC(C)=O)c1 -11.4%, O=C(Nc1ccccc1C(F)(F)F)N1CCCC1c1cccnc1 (stereo unspecified) -12.3%, OC(CNCCNc1nccc(C(F)(F)F)n1)COc1ccc(Cl)c(Cl)c1 (stereo unspecified) -9.3%, CC(C)(C)NC(=O)N/N=C/c1[nH]ncc1Br 1%, N#CCc1ccc(NC(=O)c2ccccc2C(=O)Nc2ccc(CC#N)cc2)cc1 20.8%, N#CCCSc1sc(=S)sc1SCCC#N -2.5%, COc1ccc(/C=N/Nc2nc(C)cc(=O)[nH]2)c(OC)c1 10.6%, O=C1NC(=O)c2cc([N+](=O)[O-])c(Sc3c(Cl)cccc3Cl)cc21 4.3%, Cc1nc2sc(-c3ccccc3)cc2c(=O)o1 -0.4%, O=C(Nc1ccccc1C(=O)NC1CCSC1)c1cccc(Cl)c1 (stereo unspecified) -15%, Cc1noc(C)c1C(=O)N1CCOCC1 0.6%, O=C1CCC(=O)N(c2ccccc2)N1 14.7%, Cc1nc(C(F)(F)F)ccc1NC(=O)/C=C\C(=O)O -4.6%, CCOC(=O)c1nnc2c(Br)c(C)nn2c1C 3.1%, O=C(c1ccc(Oc2ccc(Cl)cc2)c([N+](=O)[O-])c1)N1CCCC1 4.1%, Cc1ccc(S(=O)(=O)NNC(=S)NC(C)(C)C)cc1 -0.7%, COc1ccc2c(OC(C)=O)coc2c1 -6.7%, CC(C)n1c(SCC(=O)c2cccc([N+](=O)[O-])c2)nc2cc(C(F)(F)F)ccc21 -1.6%, O=C(Nc1ccc(F)cc1OC(F)(F)F)N1CCC(O)CC1 -18%, CC1(C)CC(=O)C(N=Nc2c(F)cccc2F)=C(O)C1 -7.3%, Cc1nnsc1C(=O)NN(C)c1ccc([N+](=O)[O-])cn1 14.8%, O=S(=O)(Cc1cccc(C(F)(F)F)c1)NCc1ccc2c(c1)OCO2 9.5%, CCCCCCCN=C(C)c1ccccc1O -21.6%, CN(C)c1cc(-c2cc(Cl)sc2Cl)oc(=O)c1Cl -5%, COc1ccccc1N1CCN(C/C(N)=N/O)CC1 -2.8%, O=c1oc2ccc(Cl)cc2cc1-c1ccc([N+](=O)[O-])cc1 -18.5%, Cc1nn(-c2ccccc2)nc1C(=O)Nc1nnc(C2CC2)s1 8.4%

inhibition, active:
COc1cccc(C(=O)c2sc3nsc(SCc4ccc(F)cc4)c3c2N)c1 81.9%, COC(=O)c1ccc(/C=C2\C(=O)Nc3ccccc32)n1-c1ccc(F)cc1 84.7%
